Data on 14 molecules can be found in PubChem BioAssay.

Each structure is given as a SMILES string. Activity calls are given as the source filed them.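 How the source made its calls, unless noted: active means inhibition at or above 50% at 10 µM; inactive means inhibition below 50%.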

For orientation: inhibition means the relative decrease from the control value, in per cent.

Assay [1] can be described thus: inhibitors of TNFa-induced NFkB p65 translocation, primary screen, imaging, HUVEC, MLSMR starter and 10KST1 sets (AID 438;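 active means inhibition above 20% together with a positive visual image hit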;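 further: compound added about 3h40 before a 20 min TNFalpha stimulation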;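 on inhibition: signal is the nuclear over cytoplasmic p65 intensity ratio per well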). Conditions: HUVEC TNFa-induced p65 nuclear translocation; cell count: measured here: nuclei count (cytotoxicity indicator), at 2.08 µM; inhibition: at 2 µM, stronger effect = higher value, 0% TNFa-plus-vehicle, 100% no-TNFa wells.
The nature of assay [2]: reduction of polyQ htt aggregates in cells – imaging, exon1htt(103Q)mCFP cells, high-content imaging, primary screen (AID 483;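 active means visual image review flags a hit and inhibition of aggregation exceeds 20%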;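 further: compound exposure lasted 3 days before fixation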;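 on nuclei count: percent of the per-plate median nuclei count of sample wells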). Conditions: exon1htt(103Q)mCFP cell line, aggregate imaging, at 2 µM; inhibition of aggregation: stronger effect = higher value; nuclei count: measured here: cell count, toxicity.
Assay [3] is described as follows: endothelial E-selectin expression blockers – imaging, HUVEC, immunofluorescence, MLSMR starter and 10KST1 sets, primary screen (AID 487;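 active means visually confirmed hit in the image check and inhibition above 20%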;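 on inhibition: signal is fraction of cell area covered by stained E-selectin grains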;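 on nuclei count: 100% = median nuclei count of all wells on the same plate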). Conditions: HUVEC TNFalpha-induced E-selectin immunofluorescence imaging, at 2 µM; inhibition: stronger effect = higher value; nuclei count: measured here: cell number, toxicity.
In assay [4] the target is Voltage-gated potassium channel subunit beta-2 (Rattus norvegicus) (UniProt P62483). In words: inhibitors of rat Kvbeta2 reductase activity – biochemical, NADPH fluorescence, primary screen (AID 622;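 active means fluorescence slope higher than the sample average by over 3 SD, cut at about -0.22 in these data, passing the limit was not always enough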;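 further: slope of raw intensity against log time taken from 70 to 1610 s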). The note with it: recombinant KvBeta, 4-cyanobenzaldehyde reduction, at 10 µM, stronger effect = higher value.
Sequence of Voltage-gated potassium channel subunit beta-2 (Rattus norvegicus) (P62483 whole entry, looked up): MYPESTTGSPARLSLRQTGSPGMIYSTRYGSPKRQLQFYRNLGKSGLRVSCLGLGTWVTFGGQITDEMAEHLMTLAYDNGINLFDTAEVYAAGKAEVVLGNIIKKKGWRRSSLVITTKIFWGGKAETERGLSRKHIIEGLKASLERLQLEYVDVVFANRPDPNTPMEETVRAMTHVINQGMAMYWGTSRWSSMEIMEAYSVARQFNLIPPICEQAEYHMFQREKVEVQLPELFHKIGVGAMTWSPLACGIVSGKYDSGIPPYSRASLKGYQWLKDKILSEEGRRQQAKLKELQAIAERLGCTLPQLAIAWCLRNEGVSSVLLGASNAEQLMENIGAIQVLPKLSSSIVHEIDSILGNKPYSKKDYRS
Assay [5] has the same target. In words: enhancers of rat Kvbeta2 NADPH turnover – biochemical, NADPH fluorescence, primary screen (AID 623;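 active means NADPH fluorescence slope more negative than the mean of all samples by about 3 SD, 99.7% confidence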;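 further: fluorescence intensity change per second fitted from 20 to 320 s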). Conditions: Recombinant KvBeta, NADPH fluorescence decrease slope, 10 min; at 10 µM; stronger effect = lower value.
For assay [6], the target named is Alpha-2C adrenergic receptor (Homo sapiens) (UniProt P18825). In words: compounds altering alpha2C-coupled GIRK flux – cell-based, HEK293 alpha2C/GIRK1/2, thallium flux, primary screen (AID 624;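 active means fluorescence slope after compound addition differing from the mean of all screened samples at 99.7% confidence, in either direction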;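 further: slope of fluorescence ratio to pre-addition baseline per second over 15 to 24 s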). The note with it: thallium flux BTC fluorescence, at 10 µM, actives lie on both sides.
Sequence of Alpha-2C adrenergic receptor (Homo sapiens) (P18825 whole entry, looked up): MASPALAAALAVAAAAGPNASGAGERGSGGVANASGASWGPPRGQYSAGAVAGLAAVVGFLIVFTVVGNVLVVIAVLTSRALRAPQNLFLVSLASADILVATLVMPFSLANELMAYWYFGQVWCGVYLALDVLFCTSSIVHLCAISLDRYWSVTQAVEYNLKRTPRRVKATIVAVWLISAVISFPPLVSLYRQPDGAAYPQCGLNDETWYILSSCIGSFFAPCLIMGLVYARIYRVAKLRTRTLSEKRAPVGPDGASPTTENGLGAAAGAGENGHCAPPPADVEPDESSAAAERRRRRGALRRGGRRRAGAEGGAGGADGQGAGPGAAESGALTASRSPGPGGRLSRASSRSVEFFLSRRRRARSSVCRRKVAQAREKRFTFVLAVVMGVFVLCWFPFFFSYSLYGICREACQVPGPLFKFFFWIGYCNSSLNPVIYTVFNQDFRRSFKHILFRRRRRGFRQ
Assay [7] in a line: blockers of RIG-like receptor reporter activation – cell-based, Sendai virus stimulus, luciferase, 10K MLSCN set, TLR/RLR signaling modifier project, primary screen (AID 602276).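 Further: firefly luciferase from ISG56 promoter only with Renilla not read in this screen; 0% = Sendai virus plus DMSO and 100% = medium plus DMSO without virus.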 Conditions: HEK293 RL24 IRF3 luciferase reporter, at 10 µM, stronger effect = higher value.
Assay [8] in a line: TLR3 IRF3 reporter activation blockers – cell-based, poly I:C stimulus, luciferase, 10K MLSCN set, primary screen (AID 602277;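 active means inhibition of the reporter signal at or above 50%; inactive means inhibition below 50%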). The note with it: HEK293-TLR3 RL24 IRF3 luciferase reporter, at 10 µM, stronger effect = higher value. On the technique in general: Reporter assays use an easily measured gene product as a stand-in for the process of interest.

As for `Cc1ccc(-n2nnnc2SCC(=O)Nc2c(C)n(C)n(-c3ccccc3)c2=O)cc1`, the cell count in assay [1] is 637. For the same molecule, the inhibition was -1.1% (inactive) in assay [1], -18.7% (inactive) in assay [3], -6.61% (inactive) in assay [7] and -12.3% (inactive) in assay [8]. For the same molecule, the inhibition of aggregation in assay [2] is 4.2% (inactive). Further, the nuclei count in assay [2] amounted to 91.4%; in assay [3], 106%. Also, the fluorescence slope in assay [4] is -0.583 (inactive). Further, the NADPH fluorescence slope in assay [5] is -1.3e-05 (inactive). The slope in assay [6] is 0.00453 (inactive).

In the case of `COc1ccc(OC)c(NC(=O)C2C3CC4OC(=O)C2C4C3)c1` (centres undefined), the cell count in assay [1] stood at 318. In addition, the inhibition in assay [1] was -5.7% (inactive); in assay [3] it was -119% (inactive); in assay [7], 13.4% (inactive); in assay [8], 18.6% (inactive). For the same molecule, the inhibition of aggregation in assay [2] was 6.4% (inactive). Moreover, the results for the nuclei count in assay [2] and in assay [3] were 117% and 114%, respectively. Further, in assay [4], the fluorescence slope is -0.322 (inactive). Also, the NADPH fluorescence slope in assay [5] was -5.4e-05 (inactive). Besides, in assay [6], the slope was 0.0056 (inactive).

`Cc1noc(C)c1CSc1nnc2scc(-c3ccc(Cl)cc3)n12`: the cell count in assay [1] amounted to 339. Besides, the inhibition is -0.4% (inactive) in assay [1], -88.2% (inactive) in assay [3], -1.42% (inactive) in assay [7] and 6.73% (inactive) in assay [8]. Besides, the inhibition of aggregation in assay [2] is -18.6% (inactive). For the same molecule, the nuclei count in assay [2] is 120%; in assay [3] it was 122%. Moreover, the fluorescence slope in assay [4] was -0.52 (inactive). Moreover, the NADPH fluorescence slope in assay [5] is -2.1e-05 (inactive). The slope in assay [6] is 0.00506 (inactive).

As to `COc1ccc(N2C(=O)CCC(C(=O)N3CCCCC3)C2c2ccc(OC)c(OC)c2)cc1` (centres undefined), the cell count in assay [1] was found to be 164. Further, the inhibition was -1.9% (inactive) in assay [1], -17.5% (inactive) in assay [3], 12.8% (inactive) in assay [7] and 21.7% (inactive) in assay [8]. For the same molecule, the inhibition of aggregation in assay [2] is 21.6% (inactive). The nuclei count in assay [2] amounted to 96.5%; in assay [3], 97%. In addition, in assay [4], the fluorescence slope is -0.412 (inactive). The NADPH fluorescence slope in assay [5] was 5.3e-05 (inactive). In addition, in assay [6], the slope is 0.00625 (inactive).

In the case of `CC1CCCC(C)N1C(=O)COC(=O)c1ccc[nH]c1=O` (centres undefined), the cell count in assay [1] worked out at 476. In addition, the inhibition in assay [1] was 0% (inactive); in assay [3] it was 25.2% (inactive); in assay [7], 16.7% (inactive); in assay [8] it was 31.4% (inactive). Further, in assay [2], the inhibition of aggregation was 3.4% (inactive). For the same molecule, the nuclei count in assay [2] was determined as 98.4%; in assay [3], 113%. Also, the fluorescence slope in assay [4] is -0.326 (inactive). Besides, the NADPH fluorescence slope in assay [5] was -7.3e-06 (inactive). Besides, the slope in assay [6] is 0.00649 (inactive).

As for `CCOC(=O)C(NC(C)=O)(NS(=O)(=O)c1ccccc1)C(F)(F)F` (centres undefined), the cell count in assay [1] came to 537. Further, the inhibition is -2.4% (inactive) in assay [1], 39.5% (inactive) in assay [3], 10.5% (inactive) in assay [7] and 14.2% (inactive) in assay [8]. The inhibition of aggregation in assay [2] was 18.4% (inactive). The nuclei count in assay [2] amounted to 88.5%; in assay [3], 90.8%. Besides, the fluorescence slope in assay [4] was -0.616 (inactive). The NADPH fluorescence slope in assay [5] was 5.2e-06 (inactive). For the same molecule, the slope in assay [6] was 0.00712 (inactive).

`CCOC(=O)CNC(=O)CSc1nc(N(C)C)nc(N2CCOCC2)n1`: the cell count in assay [1] worked out at 580. Moreover, the inhibition in assay [1] is 5.1% (inactive); in assay [3], -71.8% (inactive); in assay [7], 18.7% (inactive); in assay [8], 26.3% (inactive). Moreover, the inhibition of aggregation in assay [2] was -7.9% (inactive). The nuclei count in assay [2] stood at 110%; in assay [3], 111%. Further, the fluorescence slope in assay [4] was -0.517 (inactive). Also, the NADPH fluorescence slope in assay [5] was -4e-05 (inactive). Moreover, the slope in assay [6] is 0.00497 (inactive).

`O=C(CN1C(=O)c2ccccc2S1(=O)=O)NCc1ccccn1`: the cell count in assay [1] was found to be 643. Further, the inhibition in assay [1] is 0% (inactive); in assay [3], 5% (inactive); in assay [7] it was 13.6% (inactive); in assay [8], 26.2% (inactive). Also, in assay [2], the inhibition of aggregation is -6.2% (inactive). Also, the figures for the nuclei count in assay [2] and in assay [3] were 90.1% and 119%, respectively. Moreover, the fluorescence slope in assay [4] was -0.61 (inactive). Besides, in assay [5], the NADPH fluorescence slope is 4e-06 (inactive). In addition, the slope in assay [6] was 0.00685 (inactive).

Consider `CS(=O)(=O)N1CCN(c2ccccc2NC(=O)c2ccc(-c3ccc(Cl)cc3Cl)o2)CC1`, for which the cell count in assay [1] is 194. For the same molecule, the inhibition was -3.5% (inactive) in assay [1], 24.8% (inactive) in assay [3], 12% (inactive) in assay [7] and 23.2% (inactive) in assay [8]. The inhibition of aggregation in assay [2] was 32.9% (active). Also, the nuclei count is 72.7% in assay [2] and 54.7% in assay [3]. Moreover, the fluorescence slope in assay [4] was -0.357 (inactive). In addition, the NADPH fluorescence slope in assay [5] was 2.6e-05 (inactive). In addition, the slope in assay [6] was 0.00896 (inactive).

`Cc1ccc(Cn2nnnc2CN2CCC(O)(c3ccccc3F)CC2)cc1`: the cell count in assay [1] was found to be 784. In addition, the inhibition was 0.2% (inactive) in assay [1], -57% (inactive) in assay [3], 20.8% (inactive) in assay [7] and 16.6% (inactive) in assay [8]. Besides, the inhibition of aggregation in assay [2] was 12.3% (inactive). In addition, the figures for the nuclei count in assay [2] and in assay [3] were 96.1% and 122%, respectively. Besides, the fluorescence slope in assay [4] was -0.498 (inactive). Also, the NADPH fluorescence slope in assay [5] is -5.4e-05 (inactive). For the same molecule, the slope in assay [6] is 0.00492 (inactive).

With `O=C(NCc1ccco1)C1(S(=O)(=O)c2ccc(Cl)cc2)CC1`, in assay [1], the cell count was determined as 412. In addition, the inhibition in assay [1] was 1.1% (inactive); in assay [3] it was -100% (inactive); in assay [7], 16.2% (inactive); in assay [8] it was 32.7% (inactive). Also, in assay [2], the inhibition of aggregation was -16% (inactive). Moreover, the nuclei count in assay [2] came out at 120%; in assay [3], 115%. Further, the fluorescence slope in assay [4] was -0.639 (inactive). Moreover, in assay [5], the NADPH fluorescence slope was 2e-05 (inactive). Moreover, the slope in assay [6] is 0.00602 (inactive).

As to `O=C(c1cc2ccccc2oc1=O)N1CCN(c2ccc(N3CCOCC3)nn2)CC1`, the cell count in assay [1] amounted to 490. For the same molecule, the inhibition is -6.9% (inactive) in assay [1], -13.6% (inactive) in assay [3], -9.88% (inactive) in assay [7] and 18.4% (inactive) in assay [8]. Further, in assay [2], the inhibition of aggregation is 0.1% (inactive). In addition, the nuclei count in assay [2] is 104%; in assay [3], 110%. For the same molecule, the fluorescence slope in assay [4] is -0.603 (inactive). Further, the NADPH fluorescence slope in assay [5] was -1.8e-05 (inactive). In addition, in assay [6], the slope was 0.00513 (inactive).

Regarding `Cc1ccc2nc(NC(=O)C3CCCN(S(=O)(=O)c4cnc[nH]4)C3)sc2c1` (centres undefined), the cell count in assay [1] came to 567. In addition, the inhibition in assay [1] is 6.9% (inactive); in assay [3], -42.7% (inactive); in assay [7], -43.1% (inactive); in assay [8] it was -79.3% (inactive). The inhibition of aggregation in assay [2] is -11.1% (inactive). The nuclei count in assay [2] is 106%; in assay [3], 113%. The fluorescence slope in assay [4] is -0.553 (inactive). Moreover, the NADPH fluorescence slope in assay [5] is -6.7e-06 (inactive). The slope in assay [6] was 0.00608 (inactive).

As to `CC(CCc1ccco1)NC(=O)Cn1ncc2c1-c1ccccc1OC2` (centres undefined), the cell count in assay [1] was determined as 762. Besides, the inhibition in assay [1] was -3.2% (inactive); in assay [3] it was 0.8% (inactive); in assay [7] it was -1.38% (inactive); in assay [8] it was 11.2% (inactive). Besides, the inhibition of aggregation in assay [2] is -17.9% (inactive). Besides, the nuclei count in assay [2] stood at 126%; in assay [3], 120%. The fluorescence slope in assay [4] was -0.539 (inactive). In assay [5], the NADPH fluorescence slope is -1.5e-05 (inactive). Moreover, in assay [6], the slope was 0.00662 (inactive).
